# Measured values published in the supplement of paper PMC8699584.
# “And” between values parts separate entries of the source, which are not always exact repeats. Identical values can stand only once. ± gives the standard deviation of the averaged measurements.
# Columns and labels:
# Molm13 = test: cell viability relative to DMSO control (bortezomib = 0%); higher = less growth inhibition; details: 10 nM; 72 h
# Summary of the method: (§1)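 Cell viability was assessed by CellTiter-Glo luminescence. Acute myeloid leukemia cells were seeded at 1000 cells per well in 50 µL on a 384-well library of 679 compounds at a single 10 nM dose for 72 h. Per-plate linear regression set DMSO-treated cells at 100% and positive-control-treated cells at 0%.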
# Mv4-11 = test: as above; details: 10 nM; 72 h
# Summary of the method: as §1
Structure (SMILES),cell viability (Molm13),cell viability (Mv4-11)
CCN(CC)CCNC(=O)c1c(C)[nH]c(/C=C2\C(=O)Nc3ccc(F)cc32)c1C [Sunitinib],111 ± 26%,117 ± 4.9%
N#CC[C@H](C1CCCC1)n1cc(-c2ncnc3[nH]ccc23)cn1,87.6 ± 8.3%,109 ± 4%
CNC(=O)c1ccc(C)c(-n2c(C)cc(OCc3ccc(F)cc3F)c(Br)c2=O)c1,97.9 ± 3.1%,110 ± 1.8%
Cn1sc(=O)n(Cc2ccccc2)c1=O,90.9 ± 6.1%,108 ± 21%
O=C1NC(=O)/C(=C/c2ccc3c(c2)OCO3)S1,96 ± 3%,112 ± 8%
CNc1nc(-c2ccc3c(N)n[nH]c3c2)cc(N2C[C@@H](C(=O)NC3CCCCC3)CC[C@H]2C)n1,112 ± 2.6%,99.15 ± 0.68%
CN(C)CCCn1cc(C2=C(c3c[nH]c4ccccc34)C(=O)NC2=O)c2ccccc21 [Bisindolylmaleimide I],94.6 ± 15%,67.1 ± 44%
CC#CC(=O)N1CCC[C@H]1c1nc(-c2ccc(C(=O)Nc3ccccn3)cc2)c2c(N)nccn12 [Acalabrutinib],111 ± 8.4%,125.6 ± 1.1%
O=C(Nc1ccccc1C(=O)NC1CCCCNC1=O)c1cc2ccccc2s1 (centres undefined),98.3 ± 4.7%,103 ± 1.5%
Cc1ncc(CCCN(C)C)cc1Nc1ncc2c(n1)-c1ccc(C(F)(F)F)cc1NC(=S)C2,100 ± 2.9%,108 ± 7.1%
Cn1cc(C2=C(c3ccc(Cl)cc3Cl)C(=O)NC2=O)c2ccccc21,96.9% and 84.3%,106% and 108%
COc1ccc(S(=O)(=O)N(C(C)=O)c2ccccc2/C=C/c2cc[n+]([O-])cc2)cc1,98.3 ± 18%,104 ± 27%
